# Assay results reported in the supplement of paper PMC8728848.
# Many of the other results were omitted from the sample, so the strongest signals are more common in it than they were.
# B1: SrpA (Streptococcus sanguis) (protein)
# chain: SSKSESTVNSQSASSETNRSSTNNGSTSSSSETARVRKRRATDTTPPTITVPSDIIAYRGEEFEFYFEITDDSGQVKNIELSTFGKPLGLNWLEYSEDNFNVPGNATSDNPLRVRVHGTVPLNEPIPADKNRAQFTRTIRAWDAAGNVSSNITFVIKYRAQTDKYNPADPTITYVDRLSSLSPSEKNAVEAAVRAANPQIPAAARITVSANGTVTITYPDSSTDTITANRVVKDLASSRSALT
# Key:
# Experiment in all cases: glycan array binding signal (z-score within array); higher = stronger binding
# Conditions in all cases: glycan notation: IUPAC condensed, linker removed
# [1] = target: Fuc(a1-2)Gal(b1-4)GlcNAc(b1-3)Gal(b1-4)GlcNAc
# Outline: (§1)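 Glycan array data were curated from 3228 arrays in the Consortium for Functional Glycomics database and kept only where the protein sequence was available. Glycan names were converted to IUPAC-condensed notation, and columns mapping to the same glycan were averaged. The binding signal is a within-array Z-score, averaged across arrays of the same protein sequence at different concentrations or buffers and across linkers. Negative Z-scores can be read as non-binding.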
# [2] = target: Fuc(a1-2)Gal(b1-4)GlcNAc(b1-3)Gal(b1-4)GlcNAc(b1-3)Gal(b1-4)GlcNAc
# Outline: as §1
# [3] = target: Fuc(a1-2)[Gal(a1-3)]Gal
# Outline: as §1
# [4] = target: Fuc(a1-3)[Gal(b1-4)]GlcNAc(b1-3)Gal(b1-3)[Fuc(a1-4)]GlcNAc
# Outline: as §1
# [5] = target: Fuc(a1-3)[GalNAc(b1-4)]GlcNAc
# Outline: as §1
# [6] = target: Gal(a1-3)Gal(b1-4)Glc
# Outline: as §1
# [7] = target: Gal(a1-3)GalNAc
# Outline: as §1
# [8] = target: Gal(b1-3)GalNAc(b1-4)[Neu5Ac(a2-3)]Gal(b1-4)Glc
# Outline: as §1
# [9] = target: Gal(b1-4)GlcNAc(b1-6)GalNAc
# Outline: as §1
# [10] = target: Gal3S(b1-3)GlcNAc
# Outline: as §1
# [11] = target: GalNAc(b1-3)Gal(a1-4)Gal(b1-4)GlcNAc
# Outline: as §1
# [12] = target: GlcNAc(b1-3)Gal(b1-3)GalNAc
# Outline: as §1
# [13] = target: GlcNAc(b1-3)Gal(b1-4)GlcNAc
# Outline: as §1
# [14] = target: GlcNAc(b1-3)[GlcNAc(b1-4)][GlcNAc(b1-6)]GlcNAc
# Outline: as §1
# [15] = target: Kdn(a2-3)Gal(b1-3)GlcNAc
# Outline: as §1
# [16] = target: Man(a1-2)Man(a1-3)[Man(a1-2)Man(a1-6)]Man
# Outline: as §1
# [17] = target: Man(a1-2)Man(a1-3)[Man(a1-2)Man(a1-6)]Man(a1-6)[Man(a1-2)Man(a1-2)Man(a1-3)]Man(b1-4)GlcNAc(b1-4)GlcNAc
# Outline: as §1
# [18] = target: Man(a1-3)[Man(a1-6)]Man(a1-6)[Man(a1-3)]Man(b1-4)GlcNAc(b1-4)GlcNAc
# Outline: as §1
# [19] = target: Man(a1-3)[Man(a1-6)]Man(b1-4)GlcNAc(b1-4)GlcNAc
# Outline: as §1
# [20] = target: Neu5Ac(a2-3)Gal(b1-3)GalNAc(b1-4)[Neu5Ac(a2-3)]Gal(b1-4)Glc
# Outline: as §1
# [21] = target: Neu5Ac(a2-3)[Neu5Ac(a2-6)]GalNAc
# Outline: as §1
# [22] = target: Neu5Ac(a2-6)GalNAc
# Outline: as §1
# [23] = target: Neu5Ac(a2-8)Neu5Ac(a2-8)Neu5Ac
# Outline: as §1
# [24] = target: Neu5Ac(a2-8)Neu5Ac(a2-8)Neu5Ac(a2-3)[GalNAc(b1-4)]Gal(b1-4)Glc
# Outline: as §1
# [25] = target: Neu5Ac(a2-8)Neu5Ac(a2-8)Neu5Ac(a2-8)Neu5Ac(a2-3)[GalNAc(b1-4)]Gal(b1-4)Glc
# Outline: as §1
# [26] = target: Neu5Gc(a2-3)Gal(b1-4)GlcNAc
# Outline: as §1
binder,measurement,setting,value
B1,glycan array binding signal (z-score),[1],-0.109
same,glycan array binding signal (z-score),[2],2.25
same,glycan array binding signal (z-score),[3],0.762
same,glycan array binding signal (z-score),[4],-0.157
same,glycan array binding signal (z-score),[5],-0.159
same,glycan array binding signal (z-score),[6],0.291
same,glycan array binding signal (z-score),[7],-0.317
same,glycan array binding signal (z-score),[8],-0.532
same,glycan array binding signal (z-score),[9],-0.04
same,glycan array binding signal (z-score),[10],0.646
same,glycan array binding signal (z-score),[11],-0.265
same,glycan array binding signal (z-score),[12],1.6
same,glycan array binding signal (z-score),[13],-0.543
same,glycan array binding signal (z-score),[14],-0.657
same,glycan array binding signal (z-score),[15],0.272
same,glycan array binding signal (z-score),[16],-0.848
same,glycan array binding signal (z-score),[17],-0.332
same,glycan array binding signal (z-score),[18],1.57
same,glycan array binding signal (z-score),[19],-0.474
same,glycan array binding signal (z-score),[20],-0.383
same,glycan array binding signal (z-score),[21],-0.566
same,glycan array binding signal (z-score),[22],5.01
same,glycan array binding signal (z-score),[23],-0.629
same,glycan array binding signal (z-score),[24],-0.901
same,glycan array binding signal (z-score),[25],2.24
same,glycan array binding signal (z-score),[26],-0.45
